# From PubChem BioAssay AID493169 (National Center for Advancing Translational Sciences (NCATS), 2011)
# Records with an inconclusive call do not appear. Unmarked numbers belong to inactive results. The source made the active and inactive calls. Calls follow the shape of the dose curve; as a rule, active = well fitted inhibition curve with a large enough effect; inconclusive = small, poorly fitted or top-dose-only effect; inactive = flat fitted curve, though single readings scatter.
# Test: CHOP2 Reporter Counterscreen Assay for Inhibitors of Ubiquitin-specific Protease USP2a;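 also: activated enterokinase alone at 50 pM in a cell-free format rather than USP2a or CHOP2; nearly all actives have a fitted effect of over 55% in size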
# Conditions: purified enterokinase, fluorogenic substrate, 485/531 nm; series mostly up to 38.3 µM; activity change, negative = inhibition: at the top concentration
# How it was run: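 Cell-free counterscreen with pre-activated enterokinase alone (50 pM final) in 20mM Tris-HCl pH 8.0, 2mM CaCl2, 2mM beta-mercaptoethanol, 0.05% CHAPS; compound preincubation 30 min RT, reporter substrate 25nM final, fluorescence read after 10 min (Ex 485/Em 531).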
# % is scaled to controls: 0 for no effect and ±100 for the full control effect; potency is read from the fitted curve at half-maximal effect.
SMILES,"activity change, negative = inhibition",Potency
Cc1cc(=O)oc(C)c1C(=O)NCCc1ccccc1,1.21%,
Cc1ccccc1[C@@H]1C(C#N)=C(N)S[C@H]1C(=O)c1ccccc1,-0.33%,
O=C(N/N=C/c1ccc(F)cc1)c1cc(-c2ccco2)nc2ccccc12,,2.24 µM (active)
Cc1ccc(S(=O)(=O)N2CCOCC2)cc1NC(=O)CN1C(=O)NC(C)(c2ccc(Cl)cc2Cl)C1=O (centres undefined),-0.725%,
O=C(/C=N/O)NCc1cccnc1,0.652%,
CCCc1nc(SCC(N)=O)[nH]c(=O)c1CC,0.215%,
Cc1ccc2[nH]c(C)c(CCNC(=O)c3cc4cc([N+](=O)[O-])ccc4oc3=O)c2c1,-5.03%,
COC(=O)CSc1nc2c(c(-c3ccco3)c1C#N)CCCC2,4.87%,
COc1cc(/C=C(/C(=O)c2cccs2)c2nc3ccccc3[nH]2)ccc1O,-7.73%,
COCc1c(C(=O)OCC(=O)c2c(N)n(CC(C)C)c(=O)n(C)c2=O)oc2ccccc12,-2.9%,
C[C@@H]1CC[C@]2(C(=O)O)CC[C@]3(C)C(=CCC4[C@]56CC[C@@](O)(OC5)C(C)(C)C6CC[C@]43C)C2[C@H]1C (some centres undefined),-24.5%,
Cc1ccc(C)c(S(=O)(=O)N2CCN(C(=O)/C=C/c3ccco3)CC2)c1,,11.2 µM (active)
Cc1nc2n(n1)CC(O)CS2 (centres undefined),1.03%,
Cc1ccccc1C(=O)Nc1ccc2nc3n(c(=O)c2c1)CCC3,6.38%,
CCCCCCCCCCOC(=O)Cn1c(COc2ccccc2C)[n+](C)c2ccccc21,,5.62 µM (active)
CCOc1ccc(C=NNc2ccc(S(=O)(=O)Nc3ccccc3C(=O)O)cc2[N+](=O)[O-])cc1,,11.2 µM (active)
C=CC[C@H](CC(=O)OC(C)(C)C)C(=O)OC[C@@H]1CCCN1C(=O)[C@H](CC=C)CC(=O)N[C@H](CO)Cc1ccccc1,-1.71%,
CCOc1ccc2nc(NC(=O)Nc3ccccc3)sc2c1,-4.34%,
COc1ccc(CCN2C(=O)/C(=C\c3ccco3)SC2=S)cc1OC,-0.0556%,
CC(C)C(=O)Nc1ccc(C(=O)N2CCCCCC2)cc1,-0.838%,
c1coc(CNc2nc(-c3cccs3)cs2)c1,-0.623%,
CC1=NN(c2ccc(C)cc2)C(=O)/C1=C/c1ccc(-c2cc([N+](=O)[O-])ccc2O)o1,,11.2 µM (active)
CC1(C)CC(=O)C=C(NCc2cccs2)C1,2.48%,
COc1cc(/C=N/NC(=O)c2cc(-c3ccccc3)nc3ccccc23)ccc1O,-2.73%,
